ADAM10 inh – inhibits human ADAM10; O14672; inhibition, % at 7 µM; hit rate 0.62% among 370,000; recombinant ADAM10, EDANS/DABCYL FRET peptide cleavage, 3 h;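 active = inhibition above a per-campaign cutoff equal to the mean of compounds falling between control-based bounds plus 3 SD, cut at about 20% in these data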;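 also: 0% = DMSO wells while the 100% control is not disclosed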
Target sequence (O14672 214-748 limits assumed): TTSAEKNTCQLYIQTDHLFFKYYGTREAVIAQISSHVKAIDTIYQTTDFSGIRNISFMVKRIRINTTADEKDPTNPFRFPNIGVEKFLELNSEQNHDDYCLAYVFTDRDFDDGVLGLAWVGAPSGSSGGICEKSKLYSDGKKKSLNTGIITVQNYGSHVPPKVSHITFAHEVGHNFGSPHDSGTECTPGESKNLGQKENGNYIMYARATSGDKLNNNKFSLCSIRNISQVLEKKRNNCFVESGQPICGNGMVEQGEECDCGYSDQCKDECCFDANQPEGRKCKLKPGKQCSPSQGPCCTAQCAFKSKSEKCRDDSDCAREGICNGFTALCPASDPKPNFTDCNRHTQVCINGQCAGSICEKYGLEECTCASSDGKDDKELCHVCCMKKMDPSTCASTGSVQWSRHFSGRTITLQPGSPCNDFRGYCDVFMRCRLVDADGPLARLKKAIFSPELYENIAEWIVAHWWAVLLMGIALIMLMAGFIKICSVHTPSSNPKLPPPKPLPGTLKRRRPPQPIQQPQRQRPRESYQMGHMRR
NPR2 activator – GC-B (human) receptor activation | activation, % at 10 µM | P20594 | HEK293-GC-B cells, CNP EC30, cGMP TR-FRET; 0% at EC30 CNP, 100% saturating CNP | hit rate 0.11% among 370,000;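 active = activation at 10 µM reaching about 35% in either raw or pattern-adjusted values, limit read from the data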
ADAM17 inh – inhibits human ADAM17 | P78536 | recombinant ADAM17, EDANS/DABCYL FRET peptide cleavage | inhibition, % at 6.95 µM | hit rate 0.83% among 370,000 | AID 720648;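 active = inhibition above the mean of compounds lying between control limits plus 3 SD, set per campaign, cut at about 8.5% in these data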;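 also: 0% = DMSO-only wells as the low control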
GC-A act – GC-A (human) enzyme activation; P16066; HEK293 GC-A cells, cGMP TR-FRET, EC30 ANP; 0% at EC30 ANP, 100% saturating ANP; activation, % at 10 µM; hit rate 0.14% among 370,000; in the data active = activation above about 40%
The depositor's hits bear a star; nt = no result given. Compounds with a hit are over-represented: about 1.3% of the library has one in this group of screens.

SMILES	ADAM10 inh	NPR2 activator	ADAM17 inh	GC-A act
O=C(NCc1ccc(C(F)(F)F)cc1)C1CC(c2ccccc2C(F)(F)F)=NO1 (centres undefined)	5.5	3.8	-1.8	2.6
COC(=O)CCC/C=C1/SCC(NC(=O)c2ccccc2)C1=O (centres undefined)	0.8	0.8	12.0*	1.5
Oc1ccc(C[C@H]2CNC(=S)N2CC2CCCN2C[C@H](Cc2ccc(O)cc2)N2C[C@H](Cc3ccc(O)cc3)N(CC3CCCCC3)C2=S)cc1 (some centres undefined)	22.2*	2.1	7.5	-3.1
O=C(Nc1ccc(N2CCCC2)cc1)c1cc(Cl)ccc1Cl	-1.5	-0.2	1.3	-2.8
CCC1(C)CC2(CCCN(CCC(=O)c3ccccc3)C2)CCO1 (centres undefined)	1.5	-1.5	-0.3	42.7*
CC(C)n1nccc1N(Cc1ccc(Br)cc1)S(=O)(=O)c1ccccc1	14.8	-6.8	2.7	-12.7
COc1cc(OC)cc(C(=O)NCC(=O)NCCN2C(=O)S/C(=C\c3ccccc3Cl)C2=O)c1	2.0	-17.5	-0.3	-12.9
O=C(CCCSc1nc(-c2ccco2)cc(C(F)(F)F)n1)Nc1ccc2c(c1)OCO2	25.6*	4.1	5.0	-2.5
C=CC[C@@H](CC(=O)N[C@H](CO)Cc1ccccc1)C(=O)N[C@H](COC(=O)[C@H](CC=C)CC(=O)OC(C)(C)C)Cc1c[nH]c2ccccc12	28.7*	-1.8	16.6*	-7.3
O=C(Cn1nnc(-c2ccccc2F)n1)Nc1ccc(Cl)cc1	-1.9	-3.4	6.8	4.5
CCCCCCn1c(=O)n2n(c1=O)[C@@H]1CN(S(=O)(=O)c3ccc(C)cc3)C[C@]1(O)[C@@H](OC(=O)NCc1ccccc1F)C2	7.9	-6.5	5.4	-1.8
CCCCn1cnc2c(c1=O)c1nc3ccccc3nc1n2Cc1ccc2c(c1)OCO2	-6.3	52.3*	-6.3	51.6*
COc1ccc(-c2ccc(C(=O)Nc3cc(OC)c(OC)c(OC)c3)c3occc23)c(C)c1	-2.0	1.1	3.1	-6.5
O=C(NCc1ccccc1)C(c1ccc(-c2ccccc2)cc1)n1c(=O)c(-c2ccco2)nc2ccccc21 (centres undefined)	-28.6	-10.8	-10.5	-8.6
O=C1CCC[C@H]2CC3(CC[C@]24CCCN14)OCCO3	-4.3	1.3	-4.6	-0.9
COCCN(CCOC)Cc1cc(=O)oc2cc(OC)ccc12	-298.4	-3.9	-81.9	1.6
CC[C@@H]1C=C(C(=O)O)[C@H](c2ccc(C)cc2)N1S(=O)(=O)c1ccc(C)cc1	-9.6	-1.5	-2.6	2.2
COc1ccc(Cn2c(NC(=O)c3ccccc3)nc(Cc3ccccc3)c2-c2ccccc2)cc1	-15.2	-3.6	-1.9	2.8
CC(C)OCCCNC(=O)Cc1ccc(Br)cc1	2.8	1.6	0.7	-0.4
O=C(Cc1cccs1)N1CCN(S(=O)(=O)c2ccc(Cl)c(C(F)(F)F)c2)CC1	-7.7	2.5	-9.0	-2.5
Cc1cccc2sc(NC(=O)CN(C)S(=O)(=O)c3cccs3)nc12	11.8	-0.8	1.8	42.3*
Cc1ccnc(N/C=C(/NC(=O)c2ccccc2)C(=O)N/N=C\c2ccc(Cl)cc2)n1	11.1	2.5	2.1	52.3*
COc1cc(-c2cc(NC=O)c3ncc(-c4ccc(C(C)=O)cc4)n3c2)cc(OC)c1OC	-56.3	35.0*	-11.7	33.1
COc1ccc(Cc2nc(-c3cccc(C)c3)no2)cc1	7.5	5.2	4.8	0.2
COc1cccc(N2CCN(CC(=O)NCc3ccc(Cl)cc3)CC2)c1	6.4	2.5	1.2	0.3
SMILES	ADAM10 inh	NPR2 activator	ADAM17 inh	GC-A act
CC(C)CCNc1nnnc2c1sc1nc(N3CCOCC3)c3c(c12)CC(C)(C)SC3	-0.6	57.2*	-0.8	51.7*
CC1(C)Cc2c(sc3c2c(=N)n(Cc2ccco2)c(=O)n3Cc2ccccc2)CO1	-4.9	32.5	-4.7	31.4
C=CC[n+]1c(-c2ccc(Cl)cc2Cl)csc1Nc1ccc(NC(C)=O)cc1	26.8*	-9.9	8.4	-15.8
CCOC(=O)C1=C(N)Oc2cc(O)ccc2C1c1ccc(Br)cc1 (centres undefined)	-3.3	9.2	-0.7	53.4*
CN(C)CCNc1ncnc2c1sc1nc(-c3ccccc3)c3c(c12)CCCC3	-26.9	-6.4	-11.1	-8.4
COC(=O)C1=C(C)N(Cc2ccc(C(F)(F)F)cc2)C(=NCC2CC2)NC1c1cccc(Cl)c1 (centres undefined)	0.1	-30.6	-0.7	-22.1
COc1ccc(-c2cc(C#N)nc(Cl)n2)cc1	-96.7	19.6	-39.6	78.0*
COc1ccccc1CC(NC(C)=O)C(=O)NC1CCN(C(=O)c2cccc(Cl)c2)CC1 (centres undefined)	1.2	2.0	-0.9	-1.6
C[C@@H](NC(=O)c1ncn2c1c(=O)[nH]c1ccc(Br)cc12)c1ccccc1	-36.2	39.8*	-9.1	20.3
O=C(OCc1c(-c2ccccc2)ncc2ccccc12)c1ccco1	7.3	9.5	-4.1	17.4
COc1ccc(-c2nc3ncccn3c2Nc2ccc3c(c2)OCCO3)cc1	3.8	43.2*	-2.8	45.9*
O=C(CCN1CCCC1)c1cccs1	5.8	0.3	-2.4	50.4*
NS(=O)(=O)c1ccc(CCNC(=O)c2cccc(S(=O)(=O)N3CCc4ccccc43)c2)cc1	11.2	-4.7	-0.1	-5.1
C=CC[C@H](CC(=O)N(CCO)Cc1ccccc1)C(=O)N[C@H](COC(=O)[C@H](CC=C)CC(=O)OC(C)(C)C)Cc1c[nH]c2ccccc12	9.3	-2.0	7.8	-9.8
Nc1ccc(C(=O)n2c3ccccc3c3ccccc32)cc1	18.7	-9.4	6.9	49.5*
O=C(O)[C@H]1CCCN1C(=O)c1ccccc1N1C(=O)[C@@H]2Cc3c([nH]c4ccccc34)C(c3cccc(Cl)c3)N2C1=O (some centres undefined)	-83.0	35.2*	-23.6	22.3
CSCC[C@H](NC(=O)c1cccc(S(=O)(=O)N2CCCCCC2)c1)c1nc2ccccc2[nH]1	-2.6	3.9	0.5	-1.6
COc1ccc(C=Nn2c(-c3n[nH]c4c3CCC4)n[nH]c2=S)cc1OCc1ccccc1	-2.2	5.6	3.2	2.3
COc1cc(Cl)ccc1OCc1cc(C(=O)N[C@H]2CCCCNC2=O)no1	6.2	2.9	-1.4	59.9*
C=CCC[C@H](Cc1ccc(F)cc1)C(=O)OC[C@H](Cc1c[nH]c2ccccc12)NC(=O)[C@@H](CC=C)CC(=O)NCCO	26.0*	-8.4	7.9	-2.2
O=C(CN1C(=O)NC2(CCCC2)C1=O)Nc1nc(-c2ccc(F)cc2)cs1	0.9	7.1	-4.5	45.2*
CC1(C)Cc2c(sc3c2c(=N)n(Cc2ccco2)c(=O)n3Cc2ccc(Cl)cc2)CO1	-5.4	35.3*	-4.1	23.9
Cc1ccc(-c2nc(C)sc2CC(=O)OCC(=O)Nc2cccc([N+](=O)[O-])c2)cc1	8.7	-5.8	3.3	1.1
Cc1ccccc1NC(=O)CN(C)S(=O)(=O)c1cccs1	-0.3	4.1	-2.8	-5.3
O=C(OC1CCOC1=O)c1ccc(CO)cc1 (centres undefined)	2.7	-3.4	-1.9	1.5
SMILES	ADAM10 inh	NPR2 activator	ADAM17 inh	GC-A act
NC(=O)CCCn1c(C(=O)c2cc(Cl)c(N)c(Cl)c2)c2ccc(C(F)(F)F)cc2[n+]1[O-]	7.6	83.6*	-3.3	-2.4
CC(C)(C)c1ccc(-c2nnc3sc(COc4ccccc4)nn23)cc1	1.2	-0.8	0.0	-3.0
CC(Oc1ccc(C#N)cc1)C(=O)c1ccc(F)c(F)c1 (centres undefined)	-1.9	7.3	-0.8	-1.6
CC1(C)CC(=O)C2=C(C1)NC(Nc1nc3ccccc3o1)=NC2c1ccccn1 (centres undefined)	8.8	1.6	-2.6	46.0*
N#C/C(C(=O)Nc1ccc(Cl)cc1)=C(/S)Nc1ccccc1	9.7	34.3	1.1	58.3*
COc1ccc(CCNC(=O)C/C(C)=N/NC(=O)C2CCCCC2)cc1OC	-2.1	0.6	-4.2	-1.3
CC(=O)Nc1cc(C(=O)OCC(=O)c2ccc(Cl)cc2Cl)ccc1C	5.1	4.5	4.6	61.4*
